# Rows were chosen to be rich in hits. Some 3.7% of all compounds tested hit in one or more screens of this group.
# TIM10 inh – TIM10 yeast growth inhibition | S. cerevisiae TIM10 strain growth, BacTiter-Glo luminescence, 24 h | inhibition, % at 10 µM | 330,000 compounds, 1.4% hits | AID 463195;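 active means inhibition of 40% or more at the single tested concentration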;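 further: wild-type TIM10 isogenic control strain grown at permissive 25 °C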
# tim10-1 inh – inhibits growth of tim10-1 mutant yeast. 330,000 compounds, 2.2% hits. inhibition, % at 20 µM. S. cerevisiae tim10-1 ts strain growth, BacTiter-Glo, 24 h. AID 463190;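 active means inhibition of at least 40%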;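 further: mutant grown at 25 °C; 0% = DMSO wells with yeast and 100% = wells holding no yeast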
# PfHsp90 yeast 2 – inhibits growth of yeast expressing Plasmodium falciparum Hsp90 | S. cerevisiae expressing PfHsp90, BacTiter-Glo ATP, 48 h; yeast lacking PDR1 and PDR3 efflux regulators | inhibition, % at 9.4 µM | 310,000 compounds, 0.32% hits;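 active means every replicate shows inhibition above about 80%, whatever the replicate mean, limit read from the data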;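 further: 0% = DMSO neutral controls and 100% = 20 µM radicicol positive controls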
# V-ATPase pHluor – regulators of yeast V-ATPase proton transport; S. cerevisiae, pHLuorin cytosolic pH fluorescence; response, % at 10 µM; 350,000 compounds, 0.37% hits; AID 504577; in the data active means response mostly above about 7.3%, no sharp cut-off; inactive means mostly below about 5.4%; further: actives read high
# tim23-1 inh – inhibits growth of tim23-1 mutant yeast | S. cerevisiae tim23-1 growth, BacTiter-Glo luminescence, 24 h | inhibition, % at 20 µM | 330,000 compounds, 1.3% hits | AID 463212;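 active means growth inhibition of the mutant yeast at or above 50%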;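 further: temperature-sensitive mutant grown at 25 °C; plate controls were DMSO-treated mutant yeast for no effect and medium wells lacking yeast for full effect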
# TIM10 conf – TIM10 yeast growth inhibition, confirmed | shares compounds with TIM10 inh | S. cerevisiae tim10 strain growth, BacTiter-Glo luminescence, 24 h | inhibition, % at 10 µM | 4,600 compounds, 63% hits;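 active means inhibition of yeast growth at or above a set limit in either of two replicates at 10 µM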;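 further: this counterscreen used the strain with wild-type TIM10; 0% = yeast with DMSO and 100% = medium wells lacking yeast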
# tim23-1 confirm – tim23-1 yeast growth inhibition, confirmed | shares compounds with tim23-1 inh | inhibition, % at 20 µM | 4,400 compounds, 83% hits | S. cerevisiae tim23-1 growth, BacTiter-Glo luminescence, 24 h;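 active means inhibition above about 39% in either of two replicate wells at 20 µM, limit read from the data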;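 further: temperature-sensitive tim23-1 mutant grown at 25 °C; 0% = DMSO wells with yeast and 100% = medium wells without yeast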
# Active calls of the source: *; . = no result given; ! = not active in a repeat.
SMILES,TIM10 inh,tim10-1 inh,PfHsp90 yeast 2,V-ATPase pHluor,tim23-1 inh,TIM10 conf,tim23-1 confirm
CCOC(=O)CS(=O)(=O)c1nc(-c2ccccc2)cc(C(F)(F)F)n1,44.2*,38.1,-24.1,0.7,64.3*,55.2*,-40.6
Cc1ccnc(SCCn2c(N3CC(C)OC(C)C3)nc3c2c(=O)n(C)c(=O)n3C)n1 (stereo not given),9.6,12.9,3.1,5.1,8.5,.,.
Cc1ccsc1/C=N/NC(=O)c1ccc2c(c1)OCCO2,48.8*,29.7,-16.7,1.3,56.2*,52.2*,72.1*
CC(C)(C)N(CC(=O)NC1CCCCC1)C(=O)CS(=O)CC(=O)Nc1ccc(F)cc1 (stereo not given),10.1,-18.9,-5.6,0.1,0.8,.,.
Cc1c(C(=O)Nc2nc3ccccc3[nH]2)oc2ccccc12,62.3*,31.8,23.6,0.7,58.7*,29.5,74.4*
Oc1ccc(Cl)cc1Cc1cc(Cl)ccc1O,50.3*,-7.6,106.7*,1.0,73.2*,63.0*,8.2
Cc1ccc(/C=N/NC(=O)c2ccc3ccccc3c2)s1,40.7*,-1.5,1.2,0.9,67.8*,31.8*,72.8*
Cc1coc2cc3oc(=O)c(CCC(=O)N[C@@H](CCCNC(N)=O)C(=O)O)c(C)c3cc12,-2.6,0.0,-14.2,-1.7,-4.9,.,.
CC1CC(O)C(C)CN1 (stereo not given),.,.,17.4,-3.6,.,.,.
CCN(CC)CCN1C(=O)/C(=C\c2ccc(Cl)c([N+](=O)[O-])c2)SC1=Nc1ccc(OC)cc1,41.2*,-0.2,-15.6,2.9,66.1*,35.2*,56.9*
C=CCN(CC=C)C(=S)NC(=O)Cc1cccc2ccccc12,37.3,39.1,-2.1,0.4,35.4,.,.
O=C(Nc1cccc(F)c1)c1ccccc1,52.7*,11.2,.,2.7,50.1*,47.5*,65.5*
CCN(CC)c1ccc(/C=N/NC(=O)c2ccco2)c(O)c1,53.6*,33.4,5.7,5.5,75.1*,61.3*,77.1*
Cc1ccccc1NC(=O)CSc1nnc2ccc(-c3ccncc3)nn12,1.4,-0.4,-7.5,0.1,-8.7,.,.
COC(=O)c1ccccc1NC(=O)c1ccc2c(c1)OCCO2,29.8,22.4,-20.7,5.0,4.5,.,.
O=C(Nc1ccc2oc(-c3ccccc3F)nc2c1)c1ccccc1F,55.0*,6.6,13.1,0.6,60.5*,60.1*,78.8*
CCOC(=O)/C(=C\c1ccccc1)C(=O)c1cc(C(C)=O)c(Nc2ccccc2)s1,32.5,36.2,7.5,0.0,39.0,.,.
c1ccc(-c2ncc(-c3ccn[nH]3)s2)cc1,48.5*,14.9,-43.0,5.6,55.9*,30.7,67.8*
Cc1ccc(NC(=O)c2ccccc2)cc1C,46.1*,20.3,-15.8,-2.7,58.6*,22.9,64.5*
CCN(CC)C(=O)c1sc2nc(-c3cccs3)cc(-c3cccs3)c2c1N,42.7*,34.7,-0.4,0.0,52.9*,34.8*,43.2*
CC1Cc2ccccc2N1C(=O)COC(=O)c1ccco1 (stereo not given),.,.,.,1.9,.,.,.
N#C/C(=C\c1ccccc1)C(=O)N1CCN(c2ccccc2F)CC1,47.2*,26.1,11.6,1.0,66.4*,44.5*,48.5*
Cc1cc(C(=O)N/N=C/c2ccc([N+](=O)[O-])s2)n[nH]1,6.6,-12.3,5.1,1.6,48.3,.,.
Cc1noc(NS(=O)(=O)c2ccc(NC(=O)c3cc4ccccc4o3)cc2)c1C,5.8,0.3,-12.9,1.8,0.0,.,.
Cc1ccc(S(=O)(=O)N(C(=O)c2ccncc2)c2ccc(OC(=O)c3ccncc3)c3ccccc23)cc1,30.4,27.2,-17.5,1.3,45.9,.,.
COC(=O)C1C2C=CC3(CN(Cc4ccco4)C(=O)C13)O2 (stereo not given),7.3,-19.7,-15.3,3.6,-2.8,.,.
Cc1ccc(-c2[nH]ncc2C(=O)c2cccc(F)c2)c(O)c1,4.6,33.2,-0.4,6.1,29.8,.,.
CC1(c2ccccc2)ON(c2ccccc2C(F)(F)F)C1=O (stereo not given),54.1*,-32.8,.,.,62.0*,64.6*,-13.0
O=C(Nc1cccc2nsnc12)c1cccs1,68.5*!,15.9,-23.5,-2.6,61.1*!,58.4*,76.0*
Cc1[nH]c(-c2ccc(F)cc2)cc1C(=O)N1CCN(c2ccc(Cl)cc2)CC1,48.6*,35.6,-52.8,1.5,73.1*,42.1*,54.3*
